Compound activity: PubChem, National Center for Advancing Translational Sciences (NCATS)
In the library only some 19% were active in any assay of this set; here they are far more common.
TDP1 cell noCPT = qHTS for Inhibitors of human tyrosyl-DNA phosphodiesterase 1 (TDP1): qHTS in cells in absence of CPT; Potency, µM (highest dose often 46.2 µM), for inactives: at the top dose activity change, negative = growth inhibition, actives largely listed as inhibitors; AID 686978, 2013; actives 15% (n = 420,000); DT40 Tdp1-/- hTDP1 cells, no CPT, ATP luminescence, 48 h; note: potency is the fitted concentration of half-maximal effect; nearly all actives have a fitted effect of over 55% in size
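Compound effects on proliferation are scored in DT40 Tdp1-/-;hTDP1 cells in the absence of CPT. ATP levels (CellTiter-Glo luminescence) are recorded after a ≥48 hr, 37 °C incubation.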
DT40 TDP1 CPT = growth inhibition of DT40 Tdp1-/-;hTDP1 cells with camptothecin (screen for TDP1 inhibitors); chicken DT40 Tdp1-/-;hTDP1 cells + 20 nM CPT, ATP luminescence, 48 h; Potency, µM (top dose mostly 46.2 µM), inactives show at the highest dose activity change, negative = growth inhibition, hits mostly inhibitors; actives 12% (n = 420,000); AID 686979; note: potency is the fitted concentration of half-maximal effect; nearly all actives have a fitted effect of over 55% in size
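Cell growth measured by CellTiter-Glo luminescence after a minimum 48 h, 37 C compound exposure with 20 nM CPT in Tdp1-knockout DT40 cells stably expressing hTDP1, seeded 400/well; qHTS titration format.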
IL-1B inflam inh = inflammasome signaling inhibition, IL-1 beta readout; THP-1 LPS/ATP IL-1B secretion, AlphaLISA, 16 h; active compounds read low; actives 4.7% (n = 360,000); activity change, % at 57.5 µM; in the data active = activity change below about -50%; inconclusive = mostly about -30% to -49%
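THP-1 cells pretreated 1 hr with compounds (up to 57.5 uM final), then stimulated with LPS (250 ng/mL final) plus ATP (1.25 mM final); secreted IL-1B measured by AlphaLISA after 16 hr, decreased signal indicating inhibition.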
HT1080 IDH1KD tx = kills HT-1080 cells with IDH1 knockdown; HT-1080 IDH1 knockdown viability, ATP luminescence, 48 h; Potency, µM (highest dose often 46.1 µM), for inactives: at the highest dose activity, negative = toxicity, hits mostly cytotoxic; actives 2% (n = 360,000);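 note: potency is the fitted concentration of half-maximal effect; 0% = DMSO wells and -100% = cell-free medium wells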
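Viability of IDH1-knockdown HT-1080 fibrosarcoma cells was assessed by CellTiter-Glo after 48 h at 37 °C with titrated compound; concentration-effect curves were classified by fit quality and response size.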
HT1080-NT tox = kills 2HG-producing HT-1080-NT fibrosarcoma cells. HT-1080-NT fibrosarcoma viability, CellTiter-Glo ATP luminescence, 48 h. Potency, µM (titrated, usually from 46.1 µM), for inactives: top-dose activity, negative = less viability, usual class: cytotoxic. actives 1.6% (n = 360,000). AID 686970;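 note: NT is the 2HG producing partner of a matched IDH1 knockdown line; potency is the fitted concentration of half-maximal effect; 0% = DMSO-treated cells and -100% = media-only wells without cells; nearly all actives have a fitted effect of over 55% in size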
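Viability of the 2HG-overproducing fibrosarcoma line after 48 hours of compound exposure at 37 degrees C was determined by luminescence with CellTiter-Glo, and concentration-effect curves were then fitted and categorized.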
The depositor's hits bear a star; ? = inconclusive; . = no result shown; [ ] = remark or other dose. Unless noted, calls come from the whole dose curve; as a rule, active = well fitted curve in the direction sought with a large enough effect; inconclusive = small, poorly fitted or top-dose-only effect, or another doubt; inactive = no such curve, though single readings can be large; an effect the other way counts as inactive or inconclusive. Unless noted, % is set by controls: 0 for no effect and ±100 for the full control effect.

SMILES | TDP1 cell noCPT | DT40 TDP1 CPT | IL-1B inflam inh | HT1080 IDH1KD tx | HT1080-NT tox
Cc1ccc(Cc2c(-c3ccc(Cl)cc3)nc3cc(C)ccn23)cc1 | 18µM* | ? | -6 | 8% | 5%
O=C(C=Cc1ccco1)c1ccc2ccccc2c1 | ? | ? | -65* | ? | 17%
CCOC(=O)c1c(NC(=S)N2CCOCC2)sc(C)c1C | -25% | -20% | 14 | -4% | 0%
CCCCCCc1cc2cc(-c3nnc(-c4ccccc4O)o3)c(=O)oc2cc1O | 7.3µM* | 8.2µM* | 0 | 0% | -2%
COc1ccc(CNC(=O)Cn2nc(C)c3c(C)n(-c4ccc(C)cc4)nc3c2=O)cc1OC | -9% | -26% | -8 | -6% | ?
CCCCCC(=O)N1C[C@H](n2cc(C3CC3)nn2)[C@@H](O)C[C@@H]1c1ccc(Cl)cc1 | 13µM* | ? | -8 | 3% | 2%
S=C1NC[C@H](CC2CCCCC2)N1CCCCC1CCCCC1 | ? | 16µM* | 4 | 12% | 12%
COc1ccc(C(O)c2nc(-c3cccc(NC(C)=O)c3)cs2)cc1 (stereo not given) | ? | ? | -11 | 0% | 14%
CCCC(=O)NCCc1nc2ccccc2n1Cc1c(F)cccc1Cl | 15µM* | 21µM* | . | . | .
O=C1/C(=C/c2ccc(O)cc2)CCc2ccc([N+](=O)[O-])cc21 | 16µM* | ? | ? | 7% | 11%
CCCCN(CC)S(=O)(=O)c1ccc(C(=O)Nc2nnc(CSC)o2)cc1 | 15µM* | ? | 29 | ? | -30%
O=C(NCc1ccco1)c1cnn2c(C(F)F)cc(-c3ccccc3)nc12 | -26% | -29% | -4 | -2% | 0%
NC(=O)c1ccccc1-c1nc(-n2ccnc2)c2ccccc2n1 | 9% | 6% | . | . | .
Cc1cc2nnc(SCC(=O)NCc3ccco3)n2c2ccccc12 | 4.6µM* | 4.6µM* | -24 | ? | ?
Cc1cc(O)c(C(=O)/C=C/c2ccccc2Br)c(=O)o1 | ? | ? | -77* | -12% | -12%
COC(=O)C1C(=O)C2=C(CC1C)NC(C)=C(C(=O)OC1CCCCC1)C2c1ccc(N(C)C)cc1 (stereo not given) | 16µM* | ? | -3 | -11% | -6%
CCN(CC)S(=O)(=O)c1ccc(OC)c(NC(=O)C2CC(=O)N(c3ccc(C)cc3)C2)c1 (stereo not given) | -14% | -2% | -6 | 10% | -6%
COc1ccc(CN(Cc2cccnc2)S(=O)(=O)c2ccc(-n3cnnn3)c(C)c2)cc1OC | ? | ? | ? | 7%[9.24 µM] | -25%
Cc1ccc2c(c1)N(CC(=O)Nc1ccccc1F)C(=O)CO2 | 18% | -11% | 3 | 6% | 4%
CCCC(=O)N1CCC1(C)C(=O)Nc1cc(-c2ccccc2)nn1C (stereo not given) | -74% | ? | 92 | -14% | -2%
COc1ccc(NC(=O)COC(=O)C2C3CC4OC(=O)C2C4C3)cc1 (stereo not given) | 1% | 1% | -1 | -2% | 5%
COc1ccc(-c2cc(C(=O)N3CCCCC3)c3ccccc3n2)cc1OC | -50% | ? | -69* | -9% | -11%
CCCCC(CC)CNC(=O)CCCc1nnc2n(CCC)c(=O)c3sccc3n12 (stereo not given) | 23µM* | 21µM* | . | . | .
Cc1ccc(NC(=O)c2cc(S(=O)(=O)N3CCCCC3)ccc2N2CCOCC2)cc1 | ? | -20% | -20 | 2% | -1%
Cc1ccc(C(=O)Nc2ccc3ncccc3c2)cc1 | ? | -29% | ? | -1% | -2%
SMILES | TDP1 cell noCPT | DT40 TDP1 CPT | IL-1B inflam inh | HT1080 IDH1KD tx | HT1080-NT tox
CCOC(=O)c1cc(-c2ccccc2)sc1NC(=O)C(C)N1C(=O)c2ccccc2C1=O (stereo not given) | -4% | -5% | -53* | 22% | 27%
COc1cc(C(=O)OCC(=O)N2CCCC2)cc2c1OCCO2 | -3% | 2% | -3 | 1% | 1%
CCOC(=O)c1c(-c2ccc(C)o2)csc1NC(=S)NC(=O)N(C)C | ? | ? | 54 | 13µM* | 10µM*
CSc1nnc(-c2sc3cc(C(F)(F)F)cnc3c2-c2cccnc2)n1C | 16µM* | ? | -8 | -23% | -9%
CCc1ccc(S(=O)(=O)/N=C2\C=C(Nc3ccc(C(=O)O)cc3)C(=O)c3ccccc32)cc1 | 23µM* | 18µM* | -99* | 18µM* | 16µM*
C[C@H]1COC(=O)[C@H](Cc2ccc(F)cc2)CC/C=C/C[C@@H](CC(=O)N[C@@H](CO)Cc2ccccc2)C(=O)N1 | 16µM* | 12µM* | -1 | 0% | 0%
O=C(CSc1ccc2ccccc2n1)c1ccccc1 | ? | 0% | 37 | 0% | 0%
CCOC(=O)CN1C(=O)N[C@@H](c2cccc(C(F)(F)F)c2)[C@@H](C(=O)OC)[C@H]1C | -10% | 4% | -3 | 3% | 19%
CCN(CC)C(=O)C1=C(C)N(Cc2ccc(OC)cc2)C(=O)C(CC(=O)NCc2cccs2)C1 (stereo not given) | ? | -18% | -14 | 0% | 5%
c1ccc2oc(-c3csc(NCC4CCCO4)n3)cc2c1 (stereo not given) | ? | ? | -26 | 4% | -14%
Cc1ccc(S(=O)(=O)Nc2ccc(N=Nc3ccc(O)cc3)cc2)cc1 | 4% | 12% | 0 | -17% | -17%
CN(C)S(=O)(=O)c1ccc(NC(=O)COC(=O)CC2CC3CCC2C3)cc1 (stereo not given) | -2% | -14% | 0 | 5% | 6%
CC(C)NC(=O)Nc1cccc2c1O[C@H](CN(C)S(=O)(=O)c1ccc(F)cc1)[C@@H](C)CN([C@H](C)CO)C2=O | -28% | 16µM* | -5 | 2% | 1%
COc1ccc(NC(=O)Nc2ccc3c(c2)C(=O)N([C@@H](C)CO)C[C@@H](C)[C@@H](CN(C)S(=O)(=O)c2cccs2)O3)cc1 | ? | ? | -21 | -4% | -6%
CCCC(=O)N1CCN(c2ccc(NC(=O)C(C)(C)C)cc2)CC1 | -12% | 13% | 8 | 10% | 11%
O=C(NNc1ccc(C(F)(F)F)cc1[N+](=O)[O-])c1ccc(NS(=O)(=O)c2ccc(F)cc2)cc1 | 23µM* | ? | ? | 21µM* | ?
O=C(NOCc1ccccc1)c1coc(-c2ccccc2)n1 | 17% | 9% | 22 | 16% | 3%
COc1ccc(C(=O)/C=C/C(=O)N(CC(=O)NC2CCCCC2)Cc2ccccc2OC)c(O)c1 | 2.1µM* | 1.6µM* | -100* | ? | ?
Cc1oc(-c2ccccc2Cl)nc1CS(=O)(=O)CC(=O)NC(C)CCc1ccccc1 (stereo not given) | ? | 16µM* | . | . | .
